Reference: PubChem BioAssay (NCI)
This is part of a sample that, as a whole, favours compounds with a hit. Of some 79,000 tested, about 15% had one in any assay. Activity calls are given as the source filed them. Cut-off read from the data, not from the text of the source: active = growth inhibition above about 70%; inactive = the rest.

Columns and labels:
[1] = NCI Yeast Anticancer Drug Screen. Data for the rad52 strain (AID 147);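 note: 0% = growth of vehicle-treated control cultures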; settings: S. cerevisiae rad52 mutant growth inhibition, hits give high values
Summary of the method: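 Inhibition of yeast growth, referenced to vehicle controls, was the measured output for a strain with defective DNA damage repair.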

[2] = NCI Yeast Anticancer Drug Screen. Data for the wt1 strain (AID 149);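 note: 0% = growth of vehicle-treated wt1 cultures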; settings: S. cerevisiae wt1 strain (SPY 50644) growth inhibition, hits give high values
Summary of the method: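 Measured: growth of wt1 yeast under compound versus vehicle treatment, reported as inhibition.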

[3] = NCI Yeast Anticancer Drug Screen. Data for the rad50EPP+ strain (AID 151);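 note: 0% = growth of vehicle-treated control cultures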; settings: S. cerevisiae rad50 mutant strain, hits give high values
Summary of the method: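 Genetically defined yeast (rad50EPP+, DNA damage repair alteration) is grown with compound, and inhibition of growth is expressed relative to vehicle-treated controls.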

[4] = NCI Yeast Anticancer Drug Screen. Data for the mgt1 strain (AID 153); settings: S. cerevisiae mgt1 mutant growth inhibition, hits give high values
Summary of the method: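 In the mgt1 strain, test compounds were added and growth inhibition was determined relative to vehicle-treated controls.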

[5] = NCI Yeast Anticancer Drug Screen. Data for the rad50 strain (AID 155);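 note: 0% = growth of vehicle-only cultures of the same strain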; settings: S. cerevisiae rad50 strain growth inhibition, hits give high values
Summary of the method: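 Growth of the mutant yeast was measured after compound exposure and referenced to vehicle-treated cultures.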

[6] = NCI Yeast Anticancer Drug Screen. Data for the mec2-1 strain (AID 157); settings: S. cerevisiae mec2-1 strain, hits give high values
Summary of the method: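 Each compound was tested on mec2-1 yeast, a strain altered in DNA damage repair or cell cycle control. Growth inhibition is reported relative to vehicle.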

[7] = NCI Yeast Anticancer Drug Screen. Data for the rad14 strain (AID 159);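 note: 0% = growth of vehicle-treated control cultures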; settings: S. cerevisiae rad14 strain growth inhibition, hits give high values
Summary of the method: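 Here, inhibition of yeast growth was measured after compound exposure, using a strain with a genetic defect in DNA damage repair and vehicle-treated cultures as the reference.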

[8] = NCI Yeast Anticancer Drug Screen. Data for the CLN2oe strain (AID 163);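 note: 0% = growth of vehicle-only control cultures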; settings: S. cerevisiae CLN2oe strain, hits give high values
Summary of the method: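 First, the altered yeast strain was treated with each compound; second, its growth was measured; finally, inhibition was derived by comparison with vehicle controls.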

[9] = NCI Yeast Anticancer Drug Screen. Data for the cln2 rad14 strain (AID 165);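 note: 0% = growth equal to vehicle treated cultures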; settings: S. cerevisiae cln2 rad14 strain, hits give high values
Summary of the method: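 Test compounds were added to cln2 rad14 yeast cultures; inhibition of growth was then determined by comparison with vehicle treatment.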

[10] = NCI Yeast Anticancer Drug Screen. Data for the bub3 strain (AID 167); settings: S. cerevisiae bub3 mutant strain, hits give high values
Summary of the method: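 Whole-cell yeast assay. The mutant strain was incubated with compounds, and growth inhibition was determined by comparison with vehicle-treated cells.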

[11] = NCI Yeast Anticancer Drug Screen. Data for the wt2 strain (AID 169);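 note: 0% = growth of vehicle-treated yeast cultures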; settings: S. cerevisiae wt2 strain growth inhibition, hits give high values
Summary of the method: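 The panel's yeast strains carry defined changes in DNA repair or cell cycle genes. Each strain is grown with compound, and growth loss is scored relative to vehicle.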

[12] = NCI Yeast Anticancer Drug Screen. Data for the mlh1 strain (AID 171);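 note: 0% = growth of vehicle-treated control cultures of the same strain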; settings: S. cerevisiae mlh1 strain growth inhibition, hits give high values
Summary of the method: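 Inhibition values reflect reduced yeast growth in the presence of compound, referenced to vehicle controls, using a strain chosen for its alteration in DNA repair or cell cycle control.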

[13] = NCI Yeast Anticancer Drug Screen. Data for the sgs1 strain (AID 173);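 note: 0% = growth of vehicle-only control cultures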; settings: S. cerevisiae sgs1 mutant, hits give high values
Summary of the method: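 Vehicle-treated cultures served as reference for growth inhibition of a yeast strain altered in DNA damage repair or cell cycle control after compound exposure.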

[14] = NCI Yeast Anticancer Drug Screen. Data for the mlh1 rad18 strain (AID 175); settings: S. cerevisiae mlh1 rad18 strain growth inhibition, hits give high values
Summary of the method: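 Inhibition values reflect reduced growth of mutant yeast versus vehicle-treated controls following compound exposure; the mutations affect DNA damage repair.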

[15] = NCI Yeast Anticancer Drug Screen. Data for the rad18 strain (AID 177); settings: S. cerevisiae rad18 mutant growth inhibition, hits give high values
Summary of the method: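 Steps: expose repair-mutant yeast to compound; measure growth; express as inhibition relative to vehicle control.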

[16] = NCI Yeast Anticancer Drug Screen. Data for the sgs1 mgt1 strain (AID 161);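 note: 0% = growth of cultures given vehicle only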; settings: S. cerevisiae sgs1 mgt1 strain, hits give high values
Summary of the method: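 Test agents were incubated with a DNA-repair-mutant yeast strain. Growth was then read and compared against vehicle-treated controls.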

[17] = at 5.0 µM (retest, dose inferred, filed as 0.5)
[18] = at 50.0 µM (retest, dose inferred, filed as 5.0)

Measured: growth inhibition

C=C(Cl)COC(=O)Nc1cccc(Cl)c1
active: [1]; at 33.0 µM 80% | [1]; at 100.0 µM 97% | [2]; at 100.0 µM 90% | [3]; at 33.0 µM 75% | [3]; at 100.0 µM 84% | [4]; at 100.0 µM 96% | [5]; at 33.0 µM 80% | [5]; [18] 79% | [5]; at 50.0 µM 82% | [5]; at 100.0 µM 97% | [6]; at 100.0 µM 91% | [7]; at 100.0 µM 97% | [8]; at 100.0 µM 94% | [10]; at 100.0 µM 92% | [11]; at 100.0 µM 98% | [12]; at 100.0 µM 97% | [13]; at 100.0 µM 97% | [14]; [18] 80% | [14]; at 50.0 µM 82.5% | [15]; at 100.0 µM 94%
inactive: [1]; at 1.2 µM 3% | [1]; at 3.7 µM 8% | [1]; at 11.0 µM 30% | [2]; at 1.2 µM -1% | [2]; at 3.7 µM -1% | [2]; at 11.0 µM 1% | [2]; at 33.0 µM 13% | [3]; at 1.2 µM 7% | [3]; at 3.7 µM 25% | [3]; at 11.0 µM 52% | [4]; at 1.2 µM -14% | [4]; at 3.7 µM -6% | [4]; at 11.0 µM -11% | [4]; at 33.0 µM 16% | [5]; at 1.2 µM 8% | [5]; at 3.7 µM 27% | [5]; [17] 0% | [5]; at 11.0 µM 58% | [6]; at 1.2 µM -19% | [6]; at 3.7 µM -10% | [6]; [17] -17% | [6]; at 11.0 µM -25% | [6]; at 33.0 µM 0% | [6]; [18] 19% | [6]; at 50.0 µM 3.15% | [7]; at 1.2 µM 1% | [7]; at 3.7 µM 2% | [7]; at 11.0 µM 4% | [7]; at 33.0 µM 39% | [8]; at 1.2 µM 0% | [8]; at 3.7 µM -5% | [8]; at 11.0 µM -10% | [8]; at 33.0 µM 3% | [9]; [17] 19% | [9]; [18] 16% | [9]; at 50.0 µM 25.1% | [10]; at 1.2 µM -17% | [10]; at 3.7 µM -17% | [10]; [17] -25% | [10]; at 11.0 µM -8% | [10]; at 33.0 µM 9% | [10]; [18] 18% | [10]; at 50.0 µM 34.4% | [11]; at 1.2 µM -3% | [11]; at 3.7 µM -1% | [11]; at 11.0 µM 1% | [11]; at 33.0 µM 39% | [12]; at 1.2 µM -6% | [12]; at 3.7 µM -1% | [12]; at 11.0 µM 1% | [12]; at 33.0 µM 36% | [13]; at 1.2 µM 0% | [13]; at 3.7 µM 3% | [13]; at 11.0 µM 13% | [13]; at 33.0 µM 63% | [14]; [17] -13% | [15]; at 1.2 µM -1% | [15]; at 3.7 µM -2% | [15]; at 11.0 µM 8% | [15]; at 33.0 µM 55%

NC(=O)C(=O)NNc1ccccc1
inactive: [1]; at 1.2 µM 4% | [1]; at 3.7 µM 12% | [1]; at 11.0 µM 39% | [2]; at 1.2 µM 3% | [2]; at 3.7 µM 13% | [2]; at 11.0 µM 45% | [2]; at 33.0 µM 57% | [3]; at 1.2 µM 9% | [3]; at 3.7 µM 29% | [3]; at 11.0 µM 60% | [5]; at 1.2 µM 1% | [5]; at 3.7 µM 6% | [5]; [17] 9% | [5]; at 11.0 µM 31% | [5]; [18] 49% | [6]; at 1.2 µM 0% | [6]; at 3.7 µM 6% | [6]; [17] -1% | [6]; at 11.0 µM 48% | [6]; [18] 4% | [7]; at 1.2 µM 1% | [7]; at 3.7 µM 0% | [7]; at 11.0 µM 13% | [7]; at 33.0 µM 66% | [16]; [17] 8% | [8]; at 1.2 µM -3% | [8]; at 3.7 µM 4% | [8]; at 11.0 µM 41% | [8]; at 33.0 µM 67% | [9]; [17] 9% | [9]; [18] 32% | [10]; at 1.2 µM -3% | [10]; at 3.7 µM 6% | [10]; [17] 27% | [10]; at 11.0 µM 64% | [10]; [18] 66% | [11]; at 1.2 µM 3% | [11]; at 3.7 µM 13% | [11]; at 11.0 µM 34% | [11]; at 33.0 µM 60% | [12]; at 1.2 µM 3% | [12]; at 3.7 µM 5% | [12]; at 11.0 µM 31% | [13]; at 1.2 µM 3% | [13]; at 3.7 µM 14% | [13]; at 11.0 µM 59% | [14]; [17] 45% | [15]; at 1.2 µM 6% | [15]; at 3.7 µM 17% | [15]; at 11.0 µM 65%
active: [1]; at 33.0 µM 85% | [1]; at 100.0 µM 98% | [2]; at 100.0 µM 94% | [3]; at 33.0 µM 85% | [3]; at 100.0 µM 96% | [5]; at 33.0 µM 75% | [5]; at 50.0 µM 95.5% | [5]; at 100.0 µM 97% | [6]; at 33.0 µM 81% | [6]; at 50.0 µM 83.8% | [6]; at 100.0 µM 97% | [7]; at 100.0 µM 98% | [16]; [18] 78% | [16]; at 50.0 µM 90.5% | [8]; at 100.0 µM 96% | [9]; at 50.0 µM 80.8% | [10]; at 33.0 µM 95% | [10]; at 50.0 µM 92.2% | [10]; at 100.0 µM 97% | [11]; at 100.0 µM 97% | [12]; at 33.0 µM 75% | [12]; at 100.0 µM 98% | [13]; at 33.0 µM 92% | [13]; at 100.0 µM 98% | [14]; [18] 89% | [14]; at 50.0 µM 82.7% | [15]; at 33.0 µM 92% | [15]; at 100.0 µM 97%
